The full list was thinned out, with hits kept by preference.
Anesthetic bind: candidate novel general anesthetic via apoferritin binding; 0.074% of 350,000 active; Potency, µM (titrated, usually from 77.5 µM), hits mostly inhibitors; apoferritin/1-aminoanthracene competitive binding, fluorescence; AID 485281; also: nearly all actives have a fitted effect of over 20% in size
Target sequence (P02791 2-175 limits assumed): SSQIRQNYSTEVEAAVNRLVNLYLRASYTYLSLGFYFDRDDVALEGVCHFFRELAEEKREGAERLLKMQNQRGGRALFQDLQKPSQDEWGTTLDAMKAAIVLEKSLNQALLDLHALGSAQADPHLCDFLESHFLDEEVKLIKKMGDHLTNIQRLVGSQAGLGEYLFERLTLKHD
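In PBS, apoferritin at 10 uM is loaded with 1-AMA from a 50% saturated solution. After 10 min of compound exposure at ambient temperature, reduced 535 nm fluorescence indicates probe displacement.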
HTT aggregate: inhibitors of mutant huntingtin aggregate formation in PC12 cells. PC12 HttQ103-GFP aggregates, Acumen cytometry, 40 h. Potency, µM (highest dose often 46.1 µM), actives largely listed as inhibitors. 1.1% of 220,000 active. AID 1688; also: nearly all actives have a fitted effect of over 60% in size
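Aggregate formation scored by laser-scanning cytometer (488 excitation, 500–530 emission) in lysed PC12 cells expressing Q103-GFP after 100 nM tebufenozide induction; library tested in dose series, with ATPLite reagent added in the multiplex.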
PINK1 expr mod: PINK1 expression modulation | Potency, µM (top dose mostly 76.6 µM), actives largely listed as activators | 0.2% of 410,000 active | AID 624263 | PINK1 immunofluorescence, high-content cytometry, 24 h; active = well fitted activation curve with a large enough effect; inconclusive = small, poorly fitted or top-dose-only effect; cell line not stated here; also: nearly all actives have a fitted effect of over 65% in size
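A stable cell line was treated with compounds at 5 concentrations for 24 hours, with CCCP as control. PINK1 levels and mitochondrial localization were measured by immunofluorescence with mitochondrial, cell and nuclear markers after fixation, read by laser-scanning cytometry.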
TSG101-PTAP inh: blocks PTAP/TSG101 interaction to inhibit HIV-1 budding | Q99816 | Fluorescence polarization, FITC-PTAP peptide / Tsg101 binding | Potency, µM (series often up to 115 µM), usual class: inhibitors | 340,000 tested, under 10 active | AID 493005; active = well fitted inhibition curve with a large enough effect in the main read-out, with a control signal flat, not every such curve was filed as active; inconclusive = small, poorly fitted or top-dose-only effect, or effect the other way, or a change in a side signal; inactive = no such curve, though single readings can be large or run the other way
Target sequence (Q99816 whole entry, looked up): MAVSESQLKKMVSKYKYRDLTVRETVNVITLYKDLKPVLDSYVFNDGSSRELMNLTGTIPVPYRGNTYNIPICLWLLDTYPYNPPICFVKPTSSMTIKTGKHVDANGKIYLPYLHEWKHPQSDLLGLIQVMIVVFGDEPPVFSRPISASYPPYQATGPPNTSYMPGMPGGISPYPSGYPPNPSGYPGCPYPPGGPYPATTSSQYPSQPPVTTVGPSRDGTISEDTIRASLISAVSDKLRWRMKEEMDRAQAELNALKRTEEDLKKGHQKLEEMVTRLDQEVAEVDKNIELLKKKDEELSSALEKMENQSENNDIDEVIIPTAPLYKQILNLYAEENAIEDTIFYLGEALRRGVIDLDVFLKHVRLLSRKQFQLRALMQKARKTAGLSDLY
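Fluorescence polarization binding of Tsg101 binding domain (10 uM final) to FITC-labeled PTAP peptide (50 nM final) in HEPES pH 7.5 buffer with NaCl, Tween 20, EDTA, TCEP. Compounds added before peptide; binding 20 min at RT.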
HTT cytoprotect: Huntington cell model cytoprotection by ATP luminescence | PC12 HTT-Q103 induced, cytoprotection, ATP luminescence, 40 h | Potency, µM (doses to about 56.4 µM), actives largely listed as activators | 0.14% of 230,000 active | AID 1471; also: nearly all actives have a fitted effect of over 45% in size
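PC12 cells stably carrying ecdysone-inducible Htt exon 1 (Q103)–GFP were induced with 100 nM tebufenozide (final) alongside library compounds in a dose series. Cytoprotection was scored as retained ATP by ATPlite luminescence.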
Epigenetic derep: derepresses silenced GFP reporter in murine cells. 0.2% of 280,000 active. murine LDR cells, GFP reporter derepression, 30 h. Potency, µM (highest dose often 53.9 µM), hits mostly activators; also: nearly all actives have a fitted effect of over 60% in size
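Murine LDR cells bearing a silenced CMV-driven GFP reporter were exposed to compound for 30 h at 37 C. After PBS washes, GFP-positive cells (20-120 um objects) counted by laser-scanning microplate cytometry.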
Numbers stand for hits; [ ] = dose if it differs, or a comment. Unless noted, calls follow the shape of the dose curve; as a rule, active = well fitted curve in the direction sought with a large enough effect; inconclusive = small, poorly fitted or top-dose-only effect, or another doubt; inactive = no such curve, though single readings can be large; an effect the other way counts as inactive or inconclusive.

What do the screens show for `C/C(=N\Nc1cc(-c2ccccc2)nc(-c2ccc(Br)cc2)n1)c1cccc(N)c1`?
PINK1 expr mod: inactive

How did CN1CCCCC1C(=O)N1CCC(Oc2cccc(CN3CCN(c4ccccn4)CC3)c2)CC1 (centres undefined) do in these assays?
PINK1 expr mod: inactive

Results for Cc1cc(C(=O)CC#N)c(C)n1-c1ccc(OC(F)F)cc1 ?
Anesthetic bind: inconclusive; HTT aggregate: 8.91µM; PINK1 expr mod: inactive; TSG101-PTAP inh: inactive; HTT cytoprotect: inactive[10 µM]; Epigenetic derep: inactive

Results for Oc1ccc(Cl)c2cccnc12 ?
Anesthetic bind: inactive; HTT aggregate: inactive; PINK1 expr mod: inactive; TSG101-PTAP inh: inactive; HTT cytoprotect: inactive; Epigenetic derep: inconclusive

How did O=C(O)COc1ccc(/C=N/NC(=O)COc2nsnc2N2CCOCC2)cc1 do in these assays?
Anesthetic bind: inactive; HTT aggregate: inactive[9.22 µM]; PINK1 expr mod: inactive; TSG101-PTAP inh: inactive; HTT cytoprotect: inactive[10 µM]; Epigenetic derep: inactive

What do the screens show for `CCOC(=O)c1ccc(NC(=O)CSc2nc(-c3ccc(F)cc3)cc(C(F)(F)F)c2C#N)cc1`?
Anesthetic bind: inactive; PINK1 expr mod: inactive; Epigenetic derep: 7.08µM

What do the screens show for `Cc1cccc(-c2noc(-c3cc(C(C)C)[nH]n3)n2)c1`?
Anesthetic bind: 15.8µM; PINK1 expr mod: inactive; Epigenetic derep: inactive

Results for COc1cc([N+](=O)[O-])cc(/C=N/NC(=O)C(C)Nc2ccccc2C)c1O (centres undefined) ?
Anesthetic bind: inactive; HTT aggregate: 13µM; PINK1 expr mod: inactive; TSG101-PTAP inh: inactive; HTT cytoprotect: inactive[10 µM]; Epigenetic derep: inactive

How did Cc1cccc(CSC(Nc2ccc(F)cc2)=C(C#N)C#N)c1 do in these assays?
Anesthetic bind: inactive; HTT aggregate: 4.47µM; PINK1 expr mod: inconclusive; TSG101-PTAP inh: inactive; HTT cytoprotect: inactive[10 µM]; Epigenetic derep: inactive

What do the screens show for `O=c1c(Cl)cc(Cl)nn1-c1ccccc1`?
Anesthetic bind: inactive; HTT aggregate: 17.8µM; PINK1 expr mod: inactive; TSG101-PTAP inh: inactive; HTT cytoprotect: inactive[10 µM]; Epigenetic derep: inactive

How did N#C/C(=N\Nc1cccc(Cl)c1)C(=O)c1ccccc1 do in these assays?
Anesthetic bind: inconclusive; HTT aggregate: 3.55µM; PINK1 expr mod: 25.1µM; TSG101-PTAP inh: inactive; HTT cytoprotect: inactive; Epigenetic derep: inactive

How did CCOc1ccc(C2=Nn3c(nnc3-c3ccc(OC)cc3)SC2)cc1 do in these assays?
Anesthetic bind: inactive; HTT aggregate: inactive; PINK1 expr mod: inactive; TSG101-PTAP inh: inactive; HTT cytoprotect: inactive[0.074 µM]; Epigenetic derep: inactive

Results for COc1ccc2cc(CNC3CCS(=O)(=O)C3)c(-c3ccc(OC)c(OC)c3)nc2c1 (centres undefined) ?
PINK1 expr mod: inactive

Results for COc1cc2c(cc1OC)C(c1cc(-c3cc(Cl)ccc3Cl)oc1C)=NCC2 ?
PINK1 expr mod: inactive

How did Cc1ccn2c(-c3csc(NCc4ccccc4)n3)c(C)nc2c1 do in these assays?
Anesthetic bind: inactive; HTT aggregate: 11µM; PINK1 expr mod: inactive; TSG101-PTAP inh: inactive; HTT cytoprotect: inactive[1.9 µM]; Epigenetic derep: inactive

Results for O=C(Nc1cccc(Cl)c1)Nc1cc(S(=O)(=O)N2CCCCC2)ccc1Cl ?
Anesthetic bind: inactive; HTT aggregate: inconclusive; PINK1 expr mod: 14.1µM; TSG101-PTAP inh: inactive; HTT cytoprotect: inactive[10 µM]; Epigenetic derep: inactive

Results for O=C(Nc1nc2c(Cl)cccc2s1)c1ccc([N+](=O)[O-])o1 ?
Anesthetic bind: inactive; PINK1 expr mod: inconclusive; TSG101-PTAP inh: inactive

How did CCC1([N+](=O)[O-])COC(C=Cc2ccccc2)OC1 (centres undefined) do in these assays?
PINK1 expr mod: inactive; TSG101-PTAP inh: inactive

How did COc1ccc(C(=O)C(CN2CCOCC2)c2ccccc2)cc1F (centres undefined) do in these assays?
Anesthetic bind: inconclusive; PINK1 expr mod: inactive; TSG101-PTAP inh: inactive; HTT cytoprotect: 3.16µM; Epigenetic derep: inconclusive

What do the screens show for `C/C(=N/Nc1cc(-c2ccccc2)nc(-c2ccccc2)n1)c1ccc(O)cc1`?
Anesthetic bind: inactive; HTT aggregate: 35µM; PINK1 expr mod: inactive; TSG101-PTAP inh: inactive; HTT cytoprotect: inactive[10 µM]; Epigenetic derep: inactive

Results for CCCCCCn1c(NCC)nc2c1c(=O)n(C)c(=O)n2C ?
Anesthetic bind: inactive; HTT aggregate: 4µM; PINK1 expr mod: inactive; TSG101-PTAP inh: inactive; HTT cytoprotect: inactive[0.074 µM]; Epigenetic derep: inactive

Screens deposited in PubChem BioAssay by National Center for Advancing Translational Sciences (NCATS).
